Screens from PubChem.
ALDH1A1 inh: ALDH1A1 (human) enzyme inhibition. P00352. Purified ALDH1A1, NADH fluorescence, propionaldehyde substrate. Potency, µM (top dose mostly 75.3 µM), most hits filed as inhibitors. 7.3% of 220,000 active. AID 1030
Target sequence (P00352 whole entry, looked up): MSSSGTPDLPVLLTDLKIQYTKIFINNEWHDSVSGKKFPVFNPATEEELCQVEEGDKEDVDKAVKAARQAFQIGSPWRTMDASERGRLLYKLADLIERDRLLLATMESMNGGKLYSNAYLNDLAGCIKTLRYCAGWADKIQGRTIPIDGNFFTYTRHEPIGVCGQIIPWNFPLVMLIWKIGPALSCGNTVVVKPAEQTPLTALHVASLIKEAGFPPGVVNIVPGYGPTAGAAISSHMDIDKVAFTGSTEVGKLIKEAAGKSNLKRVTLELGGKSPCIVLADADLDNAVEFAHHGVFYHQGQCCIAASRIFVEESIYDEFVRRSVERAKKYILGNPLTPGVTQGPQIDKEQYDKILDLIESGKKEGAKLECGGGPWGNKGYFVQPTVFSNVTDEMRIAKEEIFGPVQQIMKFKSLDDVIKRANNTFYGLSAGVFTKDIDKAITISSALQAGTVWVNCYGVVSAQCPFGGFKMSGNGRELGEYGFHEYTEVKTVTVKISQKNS
PNC assembly inh: blocks assembly of the perinucleolar compartment; PC3M PTB-GFP, PNC prevalence imaging, 16 h; hits give low values; activity change (PNC), negative = inhibition, % at 10 µM; 3.1% of 140,000 active; AID 2417;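 active = readout at or below -70, meaning at least 70% loss of cells showing the perinucleolar compartment, a nuclear body marking cancer cells; inconclusive = readout between -30 and a set limit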
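Read-out is percentage of cells bearing a perinucleolar compartment, from automated 20x imaging of fixed, Hoechst-stained PC3M PTB-GFP cells. Cells were seeded 4 h, then exposed 16 h to compound (23 nl of library stock) in duplicate plates.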
HPGD inh: inhibitors of human 15-hydroxyprostaglandin dehydrogenase (HPGD). P15428. purified HPGD, NADH fluorescence kinetic, PGE2 substrate. Potency, µM, actives largely listed as inhibitors. 4.3% of 150,000 active
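NADH formation kinetics: reaction with 30 uM PGE2 and 1 mM NAD+ (final), 20 nM enzyme, Tris-HCl pH 8 with Tween 20, after 15 min compound preincubation at room temperature. Fluorescence change, last versus first of five reads.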
ALOX12 inhib: inhibitors of human 12-lipoxygenase (ALOX12); Potency, µM (top dose mostly 57.1 µM), most hits filed as inhibitors; P18054; AID 1452; 0.12% of 150,000 active; purified 12-hLO, xylenol orange hydroperoxide absorbance; active = well fitted inhibition curve with a large enough effect; inconclusive = small, poorly fitted or top-dose-only effect; also: nearly all actives have a fitted effect of over 55% in size
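Xylenol orange chromogenic assay: hydroperoxide from 12hLO oxidises Fe(II), giving red-shifted Fe(III)-XO absorbance. Conditions: 150 nM enzyme, 40 uM arachidonic acid, 25 mM Hepes pH 7.0, 0.01% Triton X-100, 30 min, room temperature.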
LMNA splice mod: changes lamin A minigene splicing in HeLa cells; HeLa LMNA splicing GFP/RFP minigene ratio, 48 h; Potency, µM (doses to about 46.1 µM), most hits filed as inhibitors; 0.01% of 200,000 active; active = well fitted inhibition curve with a large enough effect in the signal ratio, with a control signal flat, not every such curve was filed as active; inconclusive = small, poorly fitted or top-dose-only effect, or effect the other way, or a change in a side signal; the % refers to the signal ratio
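S3 HeLa cells stably expressing lamin A-EGFP splicing minigene plus DsRed2, 600 cells/well, 48 h compound exposure at 37C. Laser-scanning cytometry; analysed as GFP (500-530 nm)/RFP (575-640 nm) total intensity ratio; 0.5% DMSO vehicle.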
Hits are given with their value; n = inactive; u = inconclusive; x = no result shown; ! = not active in a repeat; [ ] = another dose, or the depositor's remark. Rows were chosen to be rich in hits. Some 10% of all compounds tested hit in one or more screens of this group. Unless noted, calls follow the shape of the dose curve; as a rule, active = well fitted inhibition curve with a large enough effect (not every such curve was filed as active); inconclusive = small, poorly fitted or top-dose-only effect, or another doubt; inactive = no such curve, though single readings can be large or run the other way.

SMILES	ALDH1A1 inh	PNC assembly inh	HPGD inh	ALOX12 inhib	LMNA splice mod
C=CCNC(=S)Nc1sc2c(c1C(=O)OCC)CC(C)(CC)OC2 (stereo unspecified)	u	-100	n	n	n
CCOC(=O)C1CCN(Cc2cc(C(C)C)c(O)c(C(C)C)c2)CC1	n	x	x	x	n
OCC#CCSc1nnc(-c2ccccc2Br)o1	20µM	n	n	n	n
O=C(CSCC(=O)Nc1nc(-c2ccc3c(c2)OCO3)cs1)Nc1nccs1	22µM	x	x	x	x
CCn1c(SCC(=O)NCc2ccco2)nnc1-c1c[nH]c2ccccc12	n	n	n	n	n
Cc1ccccc1NC(=O)N1CCN(C(=O)c2ccco2)CC1	n	x	x	x	x
COC(=O)c1ccc(COC(=O)c2ccc(-n3cnnn3)cc2)o1	20µM	n	n	n	n
CC1(C)CC(=O)C2=C(C1)OC(N)=C(C#N)C2c1cccc(OC(=O)c2ccco2)c1 (stereo unspecified)	u	u	n	n	n
Cc1ccc(C(=O)Nc2sc3c(c2C(=O)O)CCCCC3)o1	19µM	u	14µM	n	u
FC(F)(F)c1cccc(N2CCC(N=CN3CCCCCC3)=N2)c1	n	x	x	x	x
CC1(C)Cc2c(c(-c3ccco3)[nH]c(=O)c2C#N)CS1	5.6µM	n	14µM	n	n
O=C(c1ccc(Cl)cc1)N1CCC(O)(CSc2ccccc2)CC1	1.4µM	-91	n	n	u
CCCCNC(=O)N(C)c1nc2ccccc2s1	u	x	x	x	n[9.22 µM]
CCCC[C@@H]1C[C@H]1C(NC(=O)c1ccco1)c1ccccc1C(F)(F)F (stereo partly specified)	n	x	n	n	x
CC(=O)NN1C(=O)/C(=C/c2ccc(C(C)C)cc2)SC1=S	3.98µM	u	n	n	n
CC(C)n1c(SCC(=O)c2ccc3c(c2)OCCO3)nc2c1c(=O)n(C)c(=O)n2C	n	u	n	n	n
C=CCN1C(=O)NC(c2ccc(OC)cc2)(C(F)(F)F)S/C1=C(\C#N)c1nnc(N2CCOCC2)n1-c1ccccc1 (stereo unspecified)	u	n	n	n	u
COc1ccc(-c2cc(=O)c3cc(OC)ccc3o2)cc1	u	x	u	n	u
CNc1nc(-c2ccc3c(c2)CCN3S(=O)(=O)c2ccccc2)c(C)s1	8.9µM	x	x	x	u
CCOC(=O)/C(=N/Nc1ccccc1)Sc1nnnn1-c1ccc(C)cc1	7.1µM	u	n	n	n
Brc1ccc2oc3c(N4CCOCC4)ncnc3c2c1	n	n	u	n	n
Cc1cccc(OCCC(=O)Nc2ccc(S(=O)(=O)N3CCCC3)cc2)c1	u	n	n	n	n
O=C(O)[C@@H]1[C@@H]2C[C@@H]3[C@@H](OC(=O)[C@@H]31)[C@H]2Br	n[13.5 µM]	x	n	n[11.4 µM]	x
Cc1cc(C)nc(NC(=O)CSc2ncccn2)n1	n	x	x	x	n
Cc1ccnc(NC(=O)c2cc(-n3cnnc3)ccc2Cl)c1	n	-100	n	n	n
SMILES	ALDH1A1 inh	PNC assembly inh	HPGD inh	ALOX12 inhib	LMNA splice mod
COc1ccccc1/C=C\C=N\n1c(-c2ccc(Cl)cc2)n[nH]c1=S	35µM	n	13µM	n	n
Cc1cc(C)n(S(=O)(=O)c2ccc3ccccc3c2)n1	u	n	n	n	n
COc1ccc2c(c1)CC(NC(=O)Nc1cc(Cl)ccc1OC)CO2 (stereo unspecified)	x	x	x	x	n
Cc1oc2cc(OC(=O)c3ccco3)ccc2c(=O)c1-c1nc2ccccc2n1C	u	-92.8	n	n	n
O=C(c1ccco1)N1CCN(C(=O)c2cccs2)CC1	n	n	n	n	n
C[N+](C)(C)C(C1=CCCC1=O)c1ccccc1 (stereo unspecified)	n[13.5 µM]	x	n	x	x
O=C1c2ccccc2C(=O)N1CCC(c1ccc(F)cc1)c1ccco1 (stereo unspecified)	10µM	n	n	n	n
O=C(COC(=O)c1cccc(S(=O)(=O)N2CCOCC2)c1)Nc1nc(-c2ccccc2Cl)cs1	n	n	n	n	n
O=c1c2ccccc2[nH]c(=S)n1Cc1ccc2c(c1)OCO2	n	x	x	x	x
CC(=O)c1ccc(OC2C(O)COC2/C=C/c2ccc(Cl)cc2)cc1 (stereo unspecified)	4µM!	x	x	x	x
O=C(OC1CCOC1=O)c1cc(-c2ccc(Br)cc2)nc2ccccc12 (stereo unspecified)	u	-119.2	n	n	n
C=CC1=C2C=C(C3CC3)N(C3CCCC3)C=C2C(=O)C(C)(OC(=O)c2ccco2)C1=O (stereo unspecified)	n[13.5 µM]	x	n	n[11.4 µM]	n[9.22 µM]
COc1ccc(Cl)cc1NC(=O)CSc1nnc(Cc2cccn2C)n1-c1ccc(F)cc1	n	-85	n	n	u
O=C(O)c1cccc(CN2C(=O)SC(Nc3ccccc3)C2=O)c1 (stereo unspecified)	7.08µM	n	n	n	n
Oc1ccccc1C=NC1=NN(c2cccc(C(F)(F)F)c2)CC1	22µM	n	n	u	u
CN(Cc1ccco1)c1ncncc1-c1cccnc1	u	x	x	x	n
Cc1ccc(C)c(NC(=O)c2ccc(CN3CC(=O)N4CCCCC4C3=O)cc2)c1 (stereo unspecified)	x	x	x	x	n
O=C(Nc1nnc(SCc2cc(=O)n3cc(Cl)ccc3n2)s1)c1cccc(F)c1	x	x	x	x	n
O=[N+]([O-])c1cccnc1N/N=C/c1ccccc1O	89.1µM	x	x	x	x
COc1ccccc1CNC(=O)c1cccc(N(C)C)c1	n	n	n	n	n
Cc1ccc(-c2cc(C(F)F)n3ncc(C(=O)N4CCCc5ccccc54)c3n2)cc1	n	-100	n	n	n
CC1(C)Cc2[nH]c(=S)c(C#N)cc2CO1	2.24µM	u	25.1µM	u	n
CC1N(O)C(c2ccc(Cl)cc2Cl)N(O)C1(C)C (stereo unspecified)	14.1µM	n	n	n	u
COc1ccc(-n2c(Cc3cccn3C)nnc2SCC(=O)Nc2ccc3c(c2)OCO3)cc1	14µM	n	n	n	n
O=C(COC(=O)c1ccccc1NC(=O)c1ccccc1)c1ccc([N+](=O)[O-])cc1	8.9µM	n	n	n	n
SMILES	ALDH1A1 inh	PNC assembly inh	HPGD inh	ALOX12 inhib	LMNA splice mod
Cc1cccc(SCc2noc(C(=O)NCC3CCCO3)c2C(=O)O)c1 (stereo unspecified)	n	-90	n	n	n[0.0737 µM]
Cn1c(=O)cc(SCC(=O)N2CCCC2)c2ccccc21	u	-89	16µM	n	n
Cc1nc(N2CCCC2)ncc1C(=O)Nc1ccccc1	x	x	x	x	n
CCCCCCC1CC(CCc2nc(=S)[nH][nH]2)C(=O)O1 (stereo unspecified)	u	u	16µM	n	n
O=C(CSc1nnc(-c2ccc(F)cc2)o1)c1ccc2c(c1)OCCO2	n	n	n	n	n
O=C1CCCCCC1C1(O)C(=O)Nc2ccccc21 (stereo unspecified)	n	n	n	n	n
O=C(/C=C/c1ccccc1)Nc1nc(-c2cccs2)ns1	x	x	x	x	n
COc1ccc(C2C(C(=O)c3ccco3)=C(O)C(=O)N2Cc2cccnc2)cc1OC (stereo unspecified)	u	n	n	n	n
Cc1nc2n(n1)C(c1ccccc1)C1=C(CC(c3ccco3)CC1=O)N2 (stereo unspecified)	u	n	u	n	n
